Measured potencies and affinities stand elsewhere. Active and inactive are the calls of the source.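 Rule for the calls: active = every repeat run showing a signal drop whose fitted half-maximal concentration is at most twice the top tested concentration; inconclusive = repeat runs disagree, or flat partial drop, or poor fit; inactive = the rest.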

Consider five compounds from PubChem BioAssay AID720690 (Broad Institute, 2013).

The assay in a line: general mammalian cell viability loss – activator set, cherry-pick, cytotoxicity control for miR-122 modulator project, dose response (AID 720690).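 Note: 0% = neutral control wells and -100% = MG132 cytotoxic control wells.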 The note with it: HEK293T viability, CellTiter-Glo luminescence, 48 h; series mostly up to 26 µM; activity change, negative = cytotoxicity: at the top concentration.
In the case of `Cc1cccc(NC(=O)Nc2ccc3c(c2)C(=O)N(C)[C@H]2CC[C@H](CC(=O)O)O[C@H]2CO3)c1`, the “activity change, negative = cytotoxicity” value is 6.36% (inactive).

On to `COc1cc(C(=O)Nc2ccc(S(=O)(=O)N3CCCCC3C)cc2)cc(OC)c1OC` (stereo not given), for which the “activity change, negative = cytotoxicity” value was 41.5% (inactive).

Turning to `CCS(=O)(=O)Nc1ccc2c(c1)C(=O)N(C)[C@@H]1CC[C@@H](CC(=O)NCCCN3CCOCC3)O[C@H]1CO2`, the “activity change, negative = cytotoxicity” value was -6.8% (inactive).

Consider `CC(=O)Nc1ccc2c(c1)C(=O)N(C)[C@H]1CC[C@H](CC(=O)NC3CCCCC3)O[C@@H]1CO2`, for which the “activity change, negative = cytotoxicity” value was -5.08% (inactive).

As to `CO[C@@H]1CN(C)C(=O)c2cc(NC(=O)Nc3ccc(Cl)c(Cl)c3)ccc2OC[C@H](C)NC[C@H]1C`, the “activity change, negative = cytotoxicity” value was -20.4% (inactive).
